# The supplement of paper PMC3334620
# The full ranking holds about 33,000 sequences; the median of “E-score (-0.5 to 0.5)” is about -0.053, and the highest 2% start at about 0.37. This is one part of a sample in which the highest values are shown more often than they occur.
# Molecular target: Hap1 (UniProt P0CE41)
# Assay: PBM E-score (8-mer binding enrichment) (E-score (-0.5 to 0.5)); higher = stronger / more preferred TF binding
# Details: protein concentration: 200 nM; construct: GST-DNA-binding domain
# Outline: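 E-scores (a modified Wilcoxon-Mann-Whitney statistic) were assigned by the Universal PBM Analysis Suite to every ungapped eight-base word pooled with its reverse complement. The input came from universal all-10-mer Agilent arrays made double-stranded by primer extension and probed with GST-tagged yeast transcription factors at about 100-200 nM. Fluorescent anti-GST detected bound protein, and masliner normalised the scans.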
# Chain of UniProt P0CE41 (P0CE41 whole entry): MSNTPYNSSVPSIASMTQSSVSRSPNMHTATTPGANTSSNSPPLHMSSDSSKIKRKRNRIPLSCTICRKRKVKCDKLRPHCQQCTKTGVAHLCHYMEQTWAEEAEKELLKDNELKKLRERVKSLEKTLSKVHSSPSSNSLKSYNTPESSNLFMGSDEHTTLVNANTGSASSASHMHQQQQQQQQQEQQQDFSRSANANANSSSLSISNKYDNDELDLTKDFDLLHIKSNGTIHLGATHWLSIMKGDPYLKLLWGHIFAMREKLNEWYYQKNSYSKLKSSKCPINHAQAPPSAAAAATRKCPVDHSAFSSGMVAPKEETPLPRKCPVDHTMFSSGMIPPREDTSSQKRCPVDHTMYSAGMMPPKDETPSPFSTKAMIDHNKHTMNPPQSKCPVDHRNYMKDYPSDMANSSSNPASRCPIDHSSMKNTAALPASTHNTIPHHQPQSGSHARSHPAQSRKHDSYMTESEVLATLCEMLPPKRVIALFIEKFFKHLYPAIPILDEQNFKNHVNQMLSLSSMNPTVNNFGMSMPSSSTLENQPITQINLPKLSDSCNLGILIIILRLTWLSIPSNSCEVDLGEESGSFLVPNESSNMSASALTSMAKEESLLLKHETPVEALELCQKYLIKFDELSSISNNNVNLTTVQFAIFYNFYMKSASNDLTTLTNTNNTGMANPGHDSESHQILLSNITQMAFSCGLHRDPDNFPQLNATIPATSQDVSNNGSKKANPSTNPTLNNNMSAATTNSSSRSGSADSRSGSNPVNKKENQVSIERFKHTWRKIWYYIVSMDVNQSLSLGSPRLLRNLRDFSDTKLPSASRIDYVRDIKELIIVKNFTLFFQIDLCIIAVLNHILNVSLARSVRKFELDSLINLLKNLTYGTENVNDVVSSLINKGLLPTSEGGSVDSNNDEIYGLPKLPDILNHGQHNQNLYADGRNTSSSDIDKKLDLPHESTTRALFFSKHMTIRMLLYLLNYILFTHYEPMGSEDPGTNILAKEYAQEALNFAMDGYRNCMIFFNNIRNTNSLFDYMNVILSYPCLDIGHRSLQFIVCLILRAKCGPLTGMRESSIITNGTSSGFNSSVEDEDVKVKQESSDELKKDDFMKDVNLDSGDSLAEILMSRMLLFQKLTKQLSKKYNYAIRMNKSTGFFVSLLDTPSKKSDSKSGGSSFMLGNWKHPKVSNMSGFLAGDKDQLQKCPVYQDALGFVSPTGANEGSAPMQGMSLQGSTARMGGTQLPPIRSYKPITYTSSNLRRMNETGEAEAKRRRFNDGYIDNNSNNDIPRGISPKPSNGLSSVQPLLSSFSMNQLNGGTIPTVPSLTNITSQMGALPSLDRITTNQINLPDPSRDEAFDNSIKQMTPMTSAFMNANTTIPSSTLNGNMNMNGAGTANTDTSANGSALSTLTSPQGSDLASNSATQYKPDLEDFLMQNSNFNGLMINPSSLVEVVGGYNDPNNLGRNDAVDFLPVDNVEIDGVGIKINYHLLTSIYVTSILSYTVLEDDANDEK
row,Sequence,PBM E-score
1,TACCTCCA,-0.176
2,CGGCGGTA,0.428
3,GGAATTAC,0.375
4,CCCGAGAA,0.351
5,GGTAAATA,0.0374
6,CGGCGCTC,0.23
7,AGGGATGA,-0.133
8,CGGCCGAA,0.449
9,ACCGGGCG,0.385
10,GCCGCTTA,0.073
11,ACGATAAC,0.0651
12,CCCGGACC,0.361
13,CTTCGGAA,0.403
14,GACATCCA,-0.175
15,TGCCGGAA,0.365
16,ACATTGGA,-0.0771
17,AATCTCGT,0.0299
18,GTAACGGA,0.401
19,TAGGCTAA,-0.138
20,CCACATCA,-0.064
21,GACCGAGA,0.382
22,CTCCGAAC,0.415
23,AGGATATA,0.0407
24,GCCGATAA,0.449
25,ATACGGAA,0.33

row,Sequence,PBM E-score
1,GCGAACGA,0.00245
2,CGGTTTTA,0.433
3,ACGCCAAA,-0.08
4,ACGGACGG,0.244
5,GGTTCGAA,0.00151
6,AATACCGT,0.252
7,TACTGGGA,-0.0481
8,CATCTATC,-0.00973
9,CGTCCGCC,0.281
10,AGCGGACC,0.257
11,ACGGACCC,0.278
12,ACCTTATC,0.139
13,CGTTTACA,-0.145
14,AGCGTACT,-0.0657
15,AGGGGGAC,-0.213
16,CGTTTTAA,-0.0609
17,ACAGTGCT,-0.138
18,ATCTACGG,0.299
19,GGATTTAA,0.444
20,ACGAACAT,0.0579
21,CGGTCTTA,0.404
22,AGCCGGGG,0.268
23,ACGCCCGC,0.183
24,AGGAGATA,0.253
25,GAAGTGGC,-0.0295

row,Sequence,PBM E-score
1,GTCCTTCA,-0.162
2,CAGCATTC,-0.162
3,GCGGAGGA,0.17
4,AGCCCGGA,0.39
5,AGTGAAAA,0.0463
6,ATGTCCGG,0.468
7,CATAGGCG,-0.196
8,CAAGAGAC,-0.289
9,ATAGCCGA,0.372
10,GGTAGAAC,-0.243
11,TACCGCAA,0.08
12,GAGGAGAC,-0.0943
13,GGGCGGAC,0.279
14,GCGGACCA,0.31
15,AACCAACG,-0.104
16,CGGATCTA,0.404
17,TGGTTAAA,-0.0634
18,AGGCCGAG,0.303
19,GACACAAA,0.132
20,ATCGCCGG,0.445
21,GCTCTAAC,0.0397
22,ACTAGTTC,-0.0373
23,AGACCGAA,0.281
24,CATGCAGC,-0.164
25,ATGATTCC,0.0894

row,Sequence,PBM E-score
1,TATTCCGA,0.357
2,CGGACAAA,0.405
3,CAAGTGTC,-0.197
4,AGAGCAGA,-0.17
5,GCCGAAAA,0.345
6,CCCTCAAG,-0.233
7,GCCCCGGC,0.25
8,CATGTCCA,-0.0578
9,TCCTCCGA,0.308
10,CCTCCTCG,-0.147
11,ATCCGACG,0.333
12,ATCGGGTC,0.343
13,ACTTGAGA,-0.185
14,CCTAGGGA,-0.112
15,ACATCCAT,-0.093
16,ATTCGGAG,0.299
17,AAAATCCC,0.0176
18,ATTCGGGG,0.393
19,ATGCCTTG,-0.2
20,CCACTTTA,-0.00297
21,ACCGAGCA,0.359
22,ACGGGGAG,-0.0069
23,ACATCCTG,-0.0661
24,ACCGGTCG,0.289
25,CGCGCGAC,0.2

row,Sequence,PBM E-score
1,CAAGGGGA,-0.0784
2,ATCGGCGC,0.343
3,AATTCGAG,-0.267
4,AAAGTCCA,-0.0824
5,CTTCAAGA,-0.235
6,CCTAGTTC,-0.00076
7,AGTGGAAG,0.0152
8,CAGTTGAG,-0.225
9,ACGGACAA,0.335
10,CTTTCAGC,0.0716
11,AATATATC,0.26
12,CCCCCCGA,0.253
13,TCATAGGA,-0.112
14,GTCCGACA,0.38
15,ATCCGAAA,0.389
16,CGGACTAA,0.411
17,CTGTGTCC,-0.0361
18,GATTCGGA,0.299
19,CACTCCGA,0.212
20,ACATCCGA,0.382
21,AAAGGAGC,-0.141
22,ACTTCGGA,0.403
23,ACGATTGG,-0.123
24,CCAGCGTC,0.0197
25,CGACCGAC,0.301

row,Sequence,PBM E-score
1,CCGGGGAA,0.372
2,AGACACGG,0.0548
3,GCCCCCGA,0.2
4,ACGAGAAA,-0.00338
5,ATTACCGA,0.348
6,ACGGTGGA,-0.062
7,CTAACGGC,0.184
8,CCTATCAG,-0.147
9,AACACCGC,0.278
10,TCTGTCCA,0.00731
11,CGGGCGAA,0.375
12,AACTCCGC,0.389
13,AATCCCCG,0.403
14,AGCCGGTA,0.414
15,TGGTTTAA,-0.161
16,GGTCCAAA,0.0135
17,AAACCCCC,0.0478
18,CTTGGTAC,-0.213
19,CTTCTCCA,-0.301
20,AAACCCCG,0.438
21,CAAGTCCA,-0.222
22,GCCGGCAC,0.327
23,CCGCTCAA,0.0207
24,GGGGCATA,0.0612
25,AACCGAGC,0.371

row,Sequence,PBM E-score
1,CCCCACTC,-0.186
2,CCGGGGCC,0.318
3,ATCGAATG,-0.076
4,GAGTGTCA,-0.145
5,CGCGAGCA,-0.126
6,CCGGAGAA,0.428
7,CCAGGCCC,-0.0511
8,CTTCTGAC,-0.224
9,AATCCATG,-0.036
10,CGCCCGTA,0.142
11,GCCCACTA,-0.137
12,GTCCGCTA,0.37
13,AGGCCGGC,0.271
14,CCAAGCTA,-0.112
15,CGGGCCCA,0.26
16,CCGGACAA,0.414
17,GGGCCCGA,0.317
18,GGCCCGTA,0.281
19,CCGGCCAG,0.351
20,CATTCGGA,0.321
21,GGATACAC,0.132
22,ACCTTGAG,-0.113
23,CTATCTCC,0.358
24,TCCGGTAA,0.442
25,CGTGCGAC,-0.0831

row,Sequence,PBM E-score
1,CGGACCAA,0.383
2,CGACGGAG,0.287
3,CAGCCTAA,-0.354
4,CGCGGGCA,0.256
5,ATCCGCCG,0.375
6,CCCGATCC,0.31
7,ATATCGGA,0.439
8,CTTCGGGC,0.208
9,GCGATTCC,0.211
10,CGGCCCGA,0.398
11,CGGACCGA,0.423
12,CGGCAGGA,0.175
13,AGCTCGAC,-0.227
14,TCCGATCA,0.221
15,GTGTCCGA,0.339
16,CGCGGAGA,0.397
17,CTTGCTCA,-0.129
18,AGGAGGTA,-0.044
19,AGCTTGCC,-0.108
20,CCGAAGTC,0.318
21,AATATCGG,0.443
22,GGTGTGGA,-0.00568
23,GTCCGCAC,0.237
24,CTACCGGC,0.29
25,ATTATCCC,0.0666

row,Sequence,PBM E-score
1,AGTTGCGC,0.0784
2,ACGGGCCC,0.214
3,ATCCACGC,-0.239
4,AAAACAAA,0.043
5,CCTCAAGG,-0.168
6,CGCCGATC,0.326
7,TGTCCACA,-0.159
8,ATTCGGAA,0.311
9,AGGCGCCC,-0.0775
10,CAGGAAGC,-0.0892
11,GGGCGGTA,0.315
12,GCCGACCC,0.139
13,AGGTCCTG,-0.0186
14,CAGATTAG,-0.167
15,ACGGCCCT,-0.0855
16,ACCGGAAG,0.333
17,AAGGGTCG,0.0795
18,ACCACAGC,-0.127
19,AGTGAGTC,-0.18
20,GGATAAAA,0.261
21,ATGAAACG,-0.0187
22,ACGGTAGG,-0.0364
23,GGGCATTA,0.0704
24,CATTTGCC,-0.0698
25,GTATCGGA,0.415

row,Sequence,PBM E-score
1,CAGCGCGC,0.057
2,CCCGGGCG,0.383
3,AGCAGCTG,-0.167
4,AACGACCC,0.00262
5,CATTCCGA,0.294
6,CGACCAAC,-0.0313
7,ACATCCGT,0.213
8,ATTCCGCG,0.285
9,GACAATGA,-0.102
10,CGGTAATC,0.327
11,GGAGATAA,0.455
12,GTATCCGA,0.304
13,CCGGGCCG,0.425
14,CCGCCGAA,0.38
15,ATATCCGA,0.463
16,GCTTCACC,-0.12
17,CAATCGGG,0.205
18,TACGCCGA,0.301
19,AGATGGCT,-0.0974
20,CCCGACGG,0.331
21,CGGAAGTA,0.38
22,GGTTCGGA,0.373
23,ACACTGAA,-0.0306
24,GGCCGACA,0.383
25,AGGCGCCG,0.0638

row,Sequence,PBM E-score
1,CATCCCCG,0.356
2,ATGGCTCA,-0.343
3,CGATAAGA,0.291
4,ATTCGGAC,0.382
5,GTACGGAC,0.26
6,CGCATGGC,0.184
7,CTCCGACC,0.359
8,CCGCCGGA,0.402
9,TCCGAAGA,0.419
10,TTACCAAA,-0.0884
11,AAAGAGCC,-0.12
12,CAACCTTC,-0.0289
13,CCCCGTAC,0.0387
14,CGAATTAC,0.15
15,ATTTCCGA,0.432
16,CCGGAATA,0.357
17,CGTCGGAC,0.338
18,GCCGGAAC,0.371
19,AAGTCCGT,0.417
20,GGGGACCC,-0.043
21,AGGTCCGA,0.404
22,CTCCCGGA,0.376
23,CGTGTACC,0.11
24,AAATCCGG,0.475
25,ACTGGTAG,-0.206

row,Sequence,PBM E-score
1,GCTTCATA,-0.0731
2,AAGCTCAA,-0.167
3,GTTCCGGA,0.383
4,CATGTCCC,-0.054
5,CTGACCGA,0.258
6,GGGTCCAA,0.15
7,CAGGACCG,-0.00407
8,AAACCGGA,0.328
9,AACCTCGC,-0.0117
10,CAGTCGAA,-0.204
11,CCGAAACG,0.377
12,GACCCGTC,0.0739
13,CCCGAGCG,0.354
14,CGACCACG,0.0929
15,CCGTTATA,0.311
16,GTCGAATA,-0.0336
17,CCTCCGTC,0.113
18,CGAGTACG,0.0449
19,ACCATGCG,-0.0491
20,ATTTCCAA,0.0623
21,CCGGGAGA,0.29
22,ACTAGACC,0.0797
23,ACGGACGA,0.359
24,ATTTCCGC,0.399
25,CCACCGGG,0.34

row,Sequence,PBM E-score
1,ACTCCGAC,0.353
2,ATACTCCA,-0.15
3,CCGCCGAG,0.352
4,AACGCGCG,0.13
5,GAGTGTGA,-0.176
6,GCGGTCGA,0.163
7,GGGACGAC,-0.117
8,ACGGGCGA,0.333
9,GTCGGCGA,0.218
10,ATCTGAGA,-0.25
11,CGGATAAA,0.381
12,TAAGGTCA,-0.193
13,AACTCCAT,0.139
14,GCCCAGCA,-0.0648
15,GAGGACGC,-0.0224
16,CGACCGGA,0.412
17,AATTCCGG,0.451
18,ACCGAAAA,0.26
19,GAGGCACA,-0.112
20,GATCGGGA,0.136
21,GATGAGCA,-0.0729
22,GAGCGATC,0.0915
23,CGTTTTAG,-0.114
24,GCGGACAA,0.304
25,GCATCTTA,-0.0356

row,Sequence,PBM E-score
1,GACTCGGC,0.186
2,TAGATAGA,-0.111
3,TAGCCTAA,-0.158
4,ACGGATAG,0.11
5,ATCTGCGC,0.00257
6,CCCGCAAC,0.277
7,AGGGGATA,-0.167
8,ACTGATAG,-0.267
9,GTACCGCA,0.236
10,AATCCGAT,0.401
11,GGGAGAAA,0.0441
12,CAGTGTGC,-0.139
13,CGCCCGAG,0.396
14,AATTTCCG,0.437
15,ACATCGCA,-0.0398
16,ACGGACAT,0.421
17,CAGGCCGG,0.166
18,ATTTCCTG,-0.0599
19,ACCGCAAT,0.239
